In the antibiotic and cytotoxicity screens of Wong et al. (2023):
The whole screen tested about 39,000 compounds, of which about 3,300 (8.5%) were called active. The entries come from a sample that favours actives as a whole.

Tested on: HepG2
Assay: cytotoxicity call (relative viability < 0.9)
Conditions: 10 µM

Question: Which cytotoxicity call does the source give for `C[C@@H]1CN([C@H](C)CO)C(=O)c2cc(NC(=O)Cc3cn(C)c4ccccc34)ccc2O[C@H]1CN(C)Cc1ccc(-c2ccccc2)cc1` here?
Answer: inactive

Question: With `CC(CN1c2ccccc2Sc2ccccc21)N(C)C.Cl` (stereo not drawn) as the molecule, how does the cytotoxicity call read?
Answer: active

Question: How did the cytotoxicity call turn out when `CC(C)CC#Cc1cnc2c(c1)C(=O)N([C@@H](C)CO)C[C@@H](C)[C@H](CN(C)S(=O)(=O)c1cccs1)O2` was run?
Answer: inactive

Question: `C/C=C/c1cnc2c(c1)C(=O)N([C@H](C)CO)C[C@@H](C)[C@@H](CN(C)S(=O)(=O)c1ccc(OC)cc1)O2` was tested. Which cytotoxicity call did it give?
Answer: inactive

Question: Which cytotoxicity call does the source give for `COc1ccc(S(=O)(=O)Nc2ccc3c(c2)C(=O)N([C@@H](C)CO)C[C@H](C)[C@@H](CN(C)C(=O)Nc2ccc(C(F)(F)F)cc2)OCCCC[C@@H](C)O3)cc1` here?
Answer: active

Question: Which cytotoxicity call does the source give for `CC(Cn1cnc2c(N)ncnc21)OCP(=O)(O)O` (stereo not drawn) here?
Answer: active

Question: Which cytotoxicity call does the source give for `O=C(C1=C[C@H](c2csc3ccccc23)C[C@H](OCc2ccc(CO)cc2)O1)N1CCN(Cc2ccc3c(c2)OCO3)CC1` here?
Answer: inactive

Question: `C[C@H](CO)N1C[C@H](C)[C@@H](CN(C)Cc2ccc(Cl)c(Cl)c2)Oc2ccc(NC(=O)C3CCCCC3)cc2C1=O` was tested. Which cytotoxicity call did it give?
Answer: inactive

Question: For `C[C@H](CO)N1C[C@H](C)[C@@H](CN(C)S(=O)(=O)c2ccc(F)cc2)Oc2ccc(NC(=O)Nc3ccc(C(F)(F)F)cc3)cc2C1=O`, which cytotoxicity call is on record?
Answer: inactive

Question: For `CC(C)NC(=O)N(C)C[C@@H]1Oc2cc(C#Cc3ccc(F)cc3)ccc2S(=O)(=O)N([C@@H](C)CO)C[C@@H]1C`, which cytotoxicity call is on record?
Answer: inactive

Question: For `C[C@H](CO)N1C[C@H](C)[C@H](CN(C)S(=O)(=O)c2ccccc2)OCCCC[C@H](C)Oc2ccc(NC(=O)NC3CCCCC3)cc2C1=O`, which cytotoxicity call is on record?
Answer: active

Question: How did the cytotoxicity call turn out when `C[C@H](CO)N1C[C@H](C)[C@@H](CN(C)Cc2ccc(-c3ccccc3)cc2)Oc2c(NC(=O)Nc3ccc(F)cc3)cccc2C1=O` was run?
Answer: inactive

Question: How did the cytotoxicity call turn out when `C[C@@H]1CN([C@H](C)CO)C(=O)c2cc(NC(=O)Nc3cccc4ccccc34)ccc2O[C@@H](C)CCCCO[C@@H]1CN(C)C(=O)C1CCCCC1` was run?
Answer: inactive

Question: `C[C@@H]1CN([C@@H](C)CO)C(=O)c2cc(NC(=O)CCCN(C)C)ccc2O[C@@H](C)CCCCO[C@@H]1CN(C)S(=O)(=O)c1cn(C)cn1` was tested. Which cytotoxicity call did it give?
Answer: inactive

Question: `COc1ccccc1-c1ccc2c(c1)O[C@H](CN(C)CC1CCOCC1)[C@H](C)CN([C@@H](C)CO)S2(=O)=O` was tested. Which cytotoxicity call did it give?
Answer: inactive

Question: How did the cytotoxicity call turn out when `C[C@H]1CN([C@@H](C)CO)C(=O)CCCn2nncc2CO[C@H]1CN(C)S(=O)(=O)c1ccc(Cl)cc1` was run?
Answer: active

Question: With `C[C@@H]1CN([C@H](C)CO)C(=O)c2cccc(NC(=O)Nc3cccc4ccccc34)c2O[C@@H]1CN(C)S(=O)(=O)c1cccs1` as the molecule, how does the cytotoxicity call read?
Answer: active

Question: `C[C@H]1CN([C@@H](C)CO)C(=O)Cc2cc(NC(=O)Nc3ccccc3)ccc2O[C@@H]1CN(C)Cc1ccc(C(=O)Nc2ccccc2N)cc1` was tested. Which cytotoxicity call did it give?
Answer: inactive

Question: For `COC(=O)Cc1csc(CC(N)=O)n1`, which cytotoxicity call is on record?
Answer: active

Question: With `Cc1ccc(S(=O)(=O)Nc2cccc3c2O[C@@H](CN(C)C(=O)Nc2cccc4ccccc24)[C@H](C)CN([C@@H](C)CO)C3=O)cc1` as the molecule, how does the cytotoxicity call read?
Answer: inactive

Question: Which cytotoxicity call does the source give for `Cc1noc(C)c1S(=O)(=O)Nc1ccc2c(c1)C(=O)N([C@@H](C)CO)C[C@@H](C)[C@H](CN(C)S(=O)(=O)c1ccc(Cl)cc1)O2` here?
Answer: inactive

Question: Which cytotoxicity call does the source give for `COc1ccc(S(=O)(=O)Nc2ccc3c(c2)C(=O)N([C@@H](C)CO)C[C@@H](C)[C@@H](CN(C)CC2CCCCC2)OCCCC[C@@H](C)O3)cc1` here?
Answer: active

Question: Which cytotoxicity call does the source give for `C[C@H]1CCCCO[C@H](CN(C)C(=O)Nc2ccc(C(F)(F)F)cc2)[C@@H](C)CN([C@@H](C)CO)C(=O)c2cc(NC(=O)NC3CCCCC3)ccc2O1` here?
Answer: inactive

Question: Which cytotoxicity call does the source give for `C=CCC[C@@H](Cc1ccc(F)cc1)C(=O)OC[C@@H](NC(=O)[C@@H](CC=C)CC(=O)N[C@@H](CO)Cc1ccccc1)C(C)(C)C` here?
Answer: inactive

Question: How did the cytotoxicity call turn out when `COc1ccc(S(=O)(=O)N(C)C[C@H]2OCCCC[C@H](C)Oc3ccc(NC(=O)Nc4ccc5c(c4)OCO5)cc3C(=O)N([C@H](C)CO)C[C@H]2C)cc1` was run?
Answer: inactive

Question: `CCOC(=O)[C@@H]1C(Cc2ccccc2)=CN(CCc2ccc(OC)c(OC)c2)C(=O)N1c1ccc(OC)cc1` was tested. Which cytotoxicity call did it give?
Answer: inactive

Question: Which cytotoxicity call does the source give for `C[C@@H]1CCCCO[C@H](CN(C)S(=O)(=O)c2cn(C)cn2)[C@@H](C)CN([C@H](C)CO)C(=O)c2cc(NC(=O)c3ccncc3)ccc2O1` here?
Answer: inactive

Question: How did the cytotoxicity call turn out when `C[C@@H]1CCCCO[C@@H](CN(C)CC2CCCCC2)[C@@H](C)CN([C@H](C)CO)C(=O)c2cc(NC(=O)Nc3cccc4ccccc34)ccc2O1` was run?
Answer: active

Question: With `C[C@H](CO)N1C[C@H](C)[C@H](CN(C)CC2CC2)OCCCC[C@H](C)Oc2ccc(NC(=O)Nc3ccc(F)cc3)cc2C1=O` as the molecule, how does the cytotoxicity call read?
Answer: inactive

Question: Which cytotoxicity call does the source give for `C[C@@H]1CN([C@@H](C)CO)C(=O)Cc2cc(NC(=O)Nc3ccccc3)ccc2O[C@@H]1CN(C)Cc1ccc(C(F)(F)F)cc1` here?
Answer: active

Question: How did the cytotoxicity call turn out when `C[C@@H]1CCCCO[C@H](CN(C)Cc2ccncc2)[C@H](C)CN([C@H](C)CO)C(=O)c2cc(NS(=O)(=O)c3ccc(Cl)cc3)ccc2O1` was run?
Answer: inactive

Question: For `Cc1noc(C)c1NC(=O)N(C)C[C@H]1Oc2ccc(NC(=O)c3ccncc3)cc2C(=O)N([C@H](C)CO)C[C@H]1C`, which cytotoxicity call is on record?
Answer: inactive

Question: Which cytotoxicity call does the source give for `Cc1cc(C(=O)Nc2cccc3c2O[C@H](CN(C)Cc2ccc4c(c2)OCO4)[C@@H](C)CN([C@H](C)CO)C3=O)n(C)n1` here?
Answer: inactive

Question: Which cytotoxicity call does the source give for `C[C@H](CO)N1C[C@H](C)[C@@H](CN(C)Cc2ccc(Oc3ccccc3)cc2)Oc2ccc(NC(=O)Nc3ccc(F)cc3)cc2C1=O` here?
Answer: inactive

Question: For `C[C@H](CO)N1C[C@H](C)[C@H](CN(C)S(=O)(=O)c2ccccc2)Oc2ccc(NC(=O)Nc3cccc4ccccc34)cc2C1=O`, which cytotoxicity call is on record?
Answer: inactive

Question: `C[C@@H]1CN([C@H](C)CO)C(=O)c2cc(NC(=O)Cc3cn(C)c4ccccc34)ccc2O[C@H]1CN(C)C(=O)Nc1cccc2ccccc12` was tested. Which cytotoxicity call did it give?
Answer: inactive

Question: `C[C@@H]1CCCCO[C@@H](CN(C)Cc2ccc(C(=O)O)cc2)[C@@H](C)CN([C@H](C)CO)C(=O)c2cc(NS(=O)(=O)c3ccc(F)cc3)ccc2O1` was tested. Which cytotoxicity call did it give?
Answer: inactive

Question: With `CCNC(=O)[C@@H]1[C@@H](CO)[C@@H]2Cn3c(ccc(C4=CCCC4)c3=O)[C@H]1N2S(=O)(=O)c1cn(C)cn1` as the molecule, how does the cytotoxicity call read?
Answer: inactive

Question: Which cytotoxicity call does the source give for `C[C@H](CO)N1C[C@H](C)[C@H](CN(C)Cc2ccc(C(=O)O)cc2)Oc2c(NC(=O)Nc3ccc(C(F)(F)F)cc3)cccc2C1=O` here?
Answer: inactive

Question: Which cytotoxicity call does the source give for `COc1ccc(CN(C)C[C@H]2OCCCC[C@@H](C)Oc3ccc(NC(=O)NC4CCCCC4)cc3C(=O)N([C@H](C)CO)C[C@@H]2C)cc1` here?
Answer: inactive

Question: How did the cytotoxicity call turn out when `NCc1cc2ccc(F)cc2[nH]c1=O` was run?
Answer: inactive

Question: `COc1ccc(C(=O)C=Cc2ccccc2)cc1` was tested. Which cytotoxicity call did it give?
Answer: active

Question: For `C[C@H]1CN([C@@H](C)CO)C(=O)Cc2cc(NC(=O)C3CC3)ccc2O[C@@H]1CN(C)Cc1ccc2c(c1)OCO2`, which cytotoxicity call is on record?
Answer: inactive

Question: How did the cytotoxicity call turn out when `C[C@H](CO)N1C[C@H](C)[C@H](CN(C)Cc2ccc(C(F)(F)F)cc2)Oc2c(NC(=O)Nc3ccc(C(F)(F)F)cc3)cccc2C1=O` was run?
Answer: inactive

Question: With `C[C@@H]1CN([C@@H](C)CO)C(=O)Cc2cc(NC(=O)Nc3ccc(F)cc3)ccc2O[C@H]1CN(C)Cc1ccc(Oc2ccccc2)cc1` as the molecule, how does the cytotoxicity call read?
Answer: active

Question: How did the cytotoxicity call turn out when `COc1ccc(NC(=O)Nc2ccc3c(c2)C(=O)N([C@H](C)CO)C[C@H](C)[C@H](CN(C)C(=O)Nc2ccc(C(F)(F)F)cc2)O3)cc1` was run?
Answer: inactive

Question: Which cytotoxicity call does the source give for `C[C@H](CO)N1C[C@H](C)[C@H](CN(C)Cc2ccc(Oc3ccccc3)cc2)Oc2ccc(NC(=O)NC3CCCCC3)cc2C1=O` here?
Answer: inactive

Question: With `C[C@H](CO)N1C[C@H](C)[C@@H](CN(C)C(=O)Nc2ccccc2)OCCCC[C@H](C)Oc2ccc(NC(=O)C3CCCCC3)cc2C1=O` as the molecule, how does the cytotoxicity call read?
Answer: inactive

Question: With `Cc1noc(C)c1NC(=O)Nc1ccc2c(c1)CC(=O)N([C@@H](C)CO)C[C@H](C)[C@H](CN(C)Cc1ccc(C(F)(F)F)cc1)O2` as the molecule, how does the cytotoxicity call read?
Answer: inactive

Question: Which cytotoxicity call does the source give for `CC(C)C[C@@H](N)C(=O)N[C@H]1C(=O)N[C@@H](CC(N)=O)C(=O)N[C@H]2C(=O)N[C@H]3C(=O)N[C@H](C(=O)N[C@H](C(=O)O)c4cc(O)cc(O)c4-c4cc3ccc4O)[C@H](O)c3ccc(c(Cl)c3)Oc3cc2cc(c3O[C@@H]2O[C@H](CO)[C@@H](O)[C@H](O)[C@H]2O[C@H]2C[C@](C)(N)[C@H](O)[C@H](C)O2)Oc2ccc(cc2Cl)[C@H]1O` here?
Answer: inactive

Question: For `C[C@@H]1CCCCO[C@@H](CN(C)Cc2ccccc2)[C@@H](C)CN([C@@H](C)CO)C(=O)c2cc(NC(=O)Nc3ccc(C(F)(F)F)cc3)ccc2O1`, which cytotoxicity call is on record?
Answer: active

Question: How did the cytotoxicity call turn out when `Cc1noc(C)c1NC(=O)Nc1ccc2c(c1)C(=O)N([C@@H](C)CO)C[C@@H](C)[C@H](CN(C)C(=O)Nc1ccc3c(c1)OCO3)OCCCC[C@H](C)O2` was run?
Answer: inactive

Question: For `C[C@H](CO)N1C[C@H](C)[C@H](CN(C)Cc2ccc(C(=O)Nc3ccccc3N)cc2)Oc2ccc(NC(=O)Nc3ccc4c(c3)OCO4)cc2C1=O`, which cytotoxicity call is on record?
Answer: inactive

Question: How did the cytotoxicity call turn out when `CCN1CCN(C2=C(NS(=O)(=O)c3ccc(Br)cc3)C(=O)c3ccccc3C2=O)CC1` was run?
Answer: active

Question: Which cytotoxicity call does the source give for `COCCNC(=O)C[C@H]1CC[C@@H]2[C@H](COC[C@H](O)CN2S(=O)(=O)c2ccccc2C)O1` here?
Answer: inactive

Question: Which cytotoxicity call does the source give for `COc1ccc(S(=O)(=O)N(C)C[C@H]2OCCCC[C@H](C)Oc3ccc(NC(=O)C4CCCCC4)cc3C(=O)N([C@H](C)CO)C[C@@H]2C)cc1` here?
Answer: active

Question: `C[C@@H]1CN([C@H](C)CO)C(=O)c2cccc(NC(=O)NC3CCCCC3)c2O[C@H]1CN(C)Cc1ccc(Cl)c(Cl)c1` was tested. Which cytotoxicity call did it give?
Answer: inactive

Question: For `CC(C)NC(=O)N(C)C[C@@H]1OCCCC[C@@H](C)Oc2ccc(NC(=O)Nc3ccccc3)cc2C(=O)N([C@@H](C)CO)C[C@H]1C`, which cytotoxicity call is on record?
Answer: inactive

Question: With `C[C@@H]1CN([C@H](C)CO)C(=O)Cc2cc(NC(=O)Nc3ccccc3)ccc2O[C@@H]1CN(C)Cc1ccc(-c2ccccc2)cc1` as the molecule, how does the cytotoxicity call read?
Answer: active

Question: For `CN1CCN(C(=O)C[C@@H]2C=C[C@@H](NC(=O)Cc3ccccn3)[C@H](CO)O2)CC1`, which cytotoxicity call is on record?
Answer: inactive

Question: `COc1ccc(NC(=O)Nc2ccc3c(c2)C(=O)N([C@@H](C)CO)C[C@H](C)[C@H](CN(C)C(=O)CCC(F)(F)F)OCCCC[C@@H](C)O3)cc1` was tested. Which cytotoxicity call did it give?
Answer: inactive

Question: For `Cc1noc(C)c1NC(=O)Nc1ccc2c(c1)C(=O)N([C@@H](C)CO)C[C@@H](C)[C@H](CN(C)Cc1ccc(Cl)c(Cl)c1)O2`, which cytotoxicity call is on record?
Answer: inactive

Question: Which cytotoxicity call does the source give for `Cc1noc(C)c1NC(=O)N(C)C[C@H]1OCCCC[C@H](C)Oc2ccc(NS(=O)(=O)c3cccs3)cc2C(=O)N([C@H](C)CO)C[C@@H]1C` here?
Answer: inactive

Question: Which cytotoxicity call does the source give for `C[C@@H]1CN([C@@H](C)CO)C(=O)c2cc(NC(=O)Cn3cnnn3)ccc2O[C@H]1CN(C)Cc1ccc(C(F)(F)F)cc1` here?
Answer: inactive

Question: Which cytotoxicity call does the source give for `C[C@H]1CCCCO[C@@H](CN(C)CC2CCCCC2)[C@@H](C)CN([C@@H](C)CO)C(=O)c2cc(NC(=O)Cc3ccccc3)ccc2O1` here?
Answer: active

Question: With `O=c1c(O)c(-c2ccccc2)oc2cc(O)ccc12` as the molecule, how does the cytotoxicity call read?
Answer: inactive

Question: For `COc1ccc(NC(=O)Nc2cccc3c2O[C@@H](CN(C)Cc2ccc(C(=O)Nc4ccccc4N)cc2)[C@@H](C)CN([C@@H](C)CO)C3=O)cc1`, which cytotoxicity call is on record?
Answer: inactive

Question: Which cytotoxicity call does the source give for `C[C@@H]1CN([C@H](C)CO)C(=O)c2cccc(NC(=O)c3ccc(-c4nccs4)cc3)c2O[C@H]1CN(C)C(=O)Nc1ccc2c(c1)OCO2` here?
Answer: inactive
